Results published in PubChem BioAssay AID493012 (Sanford-Burnham Center for Chemical Genomics, 2011).
In all, about 330,000 compounds went through this assay and about 930 (0.28%) were called active. Many of the other results were omitted from the sample, so actives are more common in it than they were. Values without a mark were called inactive.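 Rule for the calls: active = inhibition of at least 40% at 20 µM, with no more than 30% in the related APOBEC3A deaminase screen; inactive = the rest.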

target: DNA dC->dU-editing enzyme APOBEC-3G (Homo sapiens) (UniProt Q9HC16); assay: inhibition of human A3G ssDNA deamination – biochemical, fluorescence, single-stranded DNA substrate, uHTS, primary screen (AID 493012); settings: recombinant A3G, ssDNA deamination FAM/TAMRA fluorescence; at 20 µM; stronger effect = higher value;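 note: plate controls were DMSO wells with A3G for no effect and wells lacking A3G enzyme for full effect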
Sequence (Q9HC16 whole entry, looked up): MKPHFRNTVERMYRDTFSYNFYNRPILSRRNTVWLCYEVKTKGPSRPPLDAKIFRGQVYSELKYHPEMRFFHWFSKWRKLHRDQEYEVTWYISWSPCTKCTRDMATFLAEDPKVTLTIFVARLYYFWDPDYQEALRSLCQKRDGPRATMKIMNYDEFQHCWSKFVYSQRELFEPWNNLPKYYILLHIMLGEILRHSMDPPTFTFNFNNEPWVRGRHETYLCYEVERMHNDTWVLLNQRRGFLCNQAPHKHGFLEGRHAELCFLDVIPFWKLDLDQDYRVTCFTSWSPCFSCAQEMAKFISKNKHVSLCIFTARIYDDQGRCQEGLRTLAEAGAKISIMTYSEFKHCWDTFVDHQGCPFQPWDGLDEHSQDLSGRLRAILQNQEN

Row | SMILES | inhibition
1 | COC(=O)N(c1ccc(OC)cc1)P1(=S)OCCC(C)O1 (stereo not given) | 69.7% (active)
2 | Cc1cccc(-n2c(O)c(/C=N/N3CCOCC3)c(=O)[nH]c2=S)c1 | -9.2%
3 | CCCC[N+]1(C)C2CC(OC(=O)C(CO)c3ccccc3)CC1C1OC12 (stereo not given) | -0.137%
4 | CCN1CCN(Cc2cc(OC)c3c(c2)OCO3)CC1 | -5.01%
5 | Cn1c(O)c(C=NCCN2CCNCC2)c(=O)n(C)c1=O | -1.92%
